# Measured values: paper PMC7862700, “An all-to-all approach to the identification of sequence-specific readers for epigenetic DNA modifications on cytosine”
# Experiments:
# Assay in all cases: DAPPL (digital affinity profiling via proximity ligation, sequencing); 10 mM Tris-HCl pH 7.5, 50 mM NaCl, 1 mM DTT, 4% glycerol, room temperature, 30 min; GST-TFs on glutathione beads, 16-mer random dsDNA library, 0.1% formaldehyde crosslink after washing; high values mean tight binding
# [1] = molecular target: T1, FLI1 (Homo sapiens, UniProt Q01543 1-452); settings: protein: recombinant; tags: N-terminal GST; dsDNA, one strand shown
# T1 sequence: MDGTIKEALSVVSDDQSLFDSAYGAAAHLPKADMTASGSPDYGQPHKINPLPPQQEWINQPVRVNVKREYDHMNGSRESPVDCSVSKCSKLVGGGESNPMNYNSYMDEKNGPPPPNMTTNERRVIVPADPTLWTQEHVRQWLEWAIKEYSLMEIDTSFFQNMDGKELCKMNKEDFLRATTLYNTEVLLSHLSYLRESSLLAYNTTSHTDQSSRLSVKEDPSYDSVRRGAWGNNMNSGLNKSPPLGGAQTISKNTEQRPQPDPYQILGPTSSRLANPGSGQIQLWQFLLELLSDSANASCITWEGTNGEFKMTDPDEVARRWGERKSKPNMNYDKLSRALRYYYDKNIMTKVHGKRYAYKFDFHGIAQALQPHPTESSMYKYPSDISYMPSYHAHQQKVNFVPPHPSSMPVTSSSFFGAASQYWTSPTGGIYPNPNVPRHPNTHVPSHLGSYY
# How it was run: (§1)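 After expression in yeast as GST fusions, human transcription factors were bound to glutathione beads, DNA-barcoded and mixed with a tag-only sample. The pools were incubated with 200 nmole of a 16-mer random double-stranded DNA library in Tris/NaCl/DTT/glycerol buffer (30 min, room temperature), washed and crosslinked with 0.1% formaldehyde. Proximity ligation with BsaI/T4 ligase ran for 1 h at 37 °C, before PCR amplification and sequencing on an Illumina NextSeq500. Binding signal is a hexamer's read frequency for a factor divided by its frequency for the tag-only sample.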
# [2] = molecular target: T2, ELK1 (Homo sapiens, UniProt P19419 1-428); settings: protein: recombinant; tags: N-terminal GST; dsDNA, one strand shown
# T2 sequence: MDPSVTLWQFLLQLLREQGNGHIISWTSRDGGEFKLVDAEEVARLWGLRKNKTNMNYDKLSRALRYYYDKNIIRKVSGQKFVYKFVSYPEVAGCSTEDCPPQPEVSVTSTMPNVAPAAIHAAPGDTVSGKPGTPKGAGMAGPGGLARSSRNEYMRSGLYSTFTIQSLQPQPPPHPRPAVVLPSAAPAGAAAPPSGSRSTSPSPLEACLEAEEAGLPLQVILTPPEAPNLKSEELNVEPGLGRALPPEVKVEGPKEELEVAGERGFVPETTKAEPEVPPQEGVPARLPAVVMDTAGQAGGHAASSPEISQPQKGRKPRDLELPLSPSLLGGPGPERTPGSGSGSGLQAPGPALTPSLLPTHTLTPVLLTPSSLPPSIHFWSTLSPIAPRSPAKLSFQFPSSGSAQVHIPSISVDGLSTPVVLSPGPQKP
# How it was run: as §1
# [3] = molecular target: T3, GABPA (Homo sapiens, UniProt Q06546 1-454); settings: protein: recombinant; tags: N-terminal GST; dsDNA, one strand shown
# T3 sequence: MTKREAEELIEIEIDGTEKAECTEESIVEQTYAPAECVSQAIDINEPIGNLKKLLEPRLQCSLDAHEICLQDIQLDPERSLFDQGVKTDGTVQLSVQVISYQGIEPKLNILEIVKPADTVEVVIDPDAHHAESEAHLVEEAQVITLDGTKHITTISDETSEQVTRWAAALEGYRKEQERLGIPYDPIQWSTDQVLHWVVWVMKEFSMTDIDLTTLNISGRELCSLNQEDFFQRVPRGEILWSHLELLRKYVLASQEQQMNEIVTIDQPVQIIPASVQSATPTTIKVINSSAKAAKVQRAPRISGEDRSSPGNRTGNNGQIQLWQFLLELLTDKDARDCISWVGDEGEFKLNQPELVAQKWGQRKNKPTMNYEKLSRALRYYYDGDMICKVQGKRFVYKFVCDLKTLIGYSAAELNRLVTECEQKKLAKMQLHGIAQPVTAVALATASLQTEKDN
# How it was run: as §1
# [4] = molecular target: T4, ERG (Homo sapiens, UniProt P11308 1-479); settings: protein: recombinant; tags: N-terminal GST; dsDNA, one strand shown
# T4 sequence: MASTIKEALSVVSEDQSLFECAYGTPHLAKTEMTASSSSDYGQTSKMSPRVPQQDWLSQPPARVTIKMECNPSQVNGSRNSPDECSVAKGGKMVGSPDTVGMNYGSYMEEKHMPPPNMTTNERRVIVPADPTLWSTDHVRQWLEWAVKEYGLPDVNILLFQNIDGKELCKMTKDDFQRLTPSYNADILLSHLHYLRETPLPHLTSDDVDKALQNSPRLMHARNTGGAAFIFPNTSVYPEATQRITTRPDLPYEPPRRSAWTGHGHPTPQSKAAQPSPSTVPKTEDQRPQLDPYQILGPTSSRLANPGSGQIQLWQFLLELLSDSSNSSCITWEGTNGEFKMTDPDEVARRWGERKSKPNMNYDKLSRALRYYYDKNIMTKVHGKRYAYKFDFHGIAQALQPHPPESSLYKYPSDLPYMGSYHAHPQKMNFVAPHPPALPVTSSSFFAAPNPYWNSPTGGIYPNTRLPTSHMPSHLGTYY
# How it was run: as §1
# [5] = molecular target: ELF1 (Homo sapiens, UniProt P32519 1-619); settings: protein: recombinant; tags: N-terminal GST; dsDNA, one strand shown
# How it was run: as §1
# [6] = molecular target: T5, EHF (Homo sapiens, UniProt Q9NZC4 1-300); settings: protein: recombinant; tags: N-terminal GST; dsDNA, one strand shown
# T5 sequence: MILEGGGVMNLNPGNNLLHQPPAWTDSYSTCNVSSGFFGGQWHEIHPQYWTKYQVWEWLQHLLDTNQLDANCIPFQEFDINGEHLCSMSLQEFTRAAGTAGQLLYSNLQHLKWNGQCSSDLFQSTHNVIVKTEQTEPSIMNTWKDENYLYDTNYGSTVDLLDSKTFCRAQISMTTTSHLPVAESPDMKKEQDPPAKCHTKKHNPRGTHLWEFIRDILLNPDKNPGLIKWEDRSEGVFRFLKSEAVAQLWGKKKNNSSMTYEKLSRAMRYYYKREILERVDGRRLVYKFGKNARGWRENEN
# How it was run: as §1
# [7] = molecular target: SPI1 (Homo sapiens, UniProt P17947 1-270); settings: protein: recombinant; tags: N-terminal GST; dsDNA, one strand shown
# How it was run: as §1
# [8] = molecular target: SPIB (Homo sapiens, UniProt Q01892 1-262); settings: protein: recombinant; tags: N-terminal GST; dsDNA, one strand shown
# How it was run: as §1
# [9] = molecular target: T6, ELK3 (Homo sapiens, UniProt P41970 1-407); settings: protein: recombinant; tags: N-terminal GST; dsDNA, one strand shown
# T6 sequence: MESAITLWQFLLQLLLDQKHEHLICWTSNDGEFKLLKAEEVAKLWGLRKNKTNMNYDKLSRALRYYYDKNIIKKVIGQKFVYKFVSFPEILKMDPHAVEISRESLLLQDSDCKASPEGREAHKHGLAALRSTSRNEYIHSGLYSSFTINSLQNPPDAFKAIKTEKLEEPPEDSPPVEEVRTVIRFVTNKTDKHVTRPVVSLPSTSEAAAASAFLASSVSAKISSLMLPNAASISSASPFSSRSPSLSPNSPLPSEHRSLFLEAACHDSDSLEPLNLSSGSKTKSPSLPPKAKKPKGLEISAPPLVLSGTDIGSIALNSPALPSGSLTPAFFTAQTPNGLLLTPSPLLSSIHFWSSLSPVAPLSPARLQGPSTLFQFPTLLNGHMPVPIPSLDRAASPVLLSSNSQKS
# How it was run: as §1
# [10] = molecular target: T7, FEV (Homo sapiens, UniProt Q99581 1-238); settings: protein: recombinant; tags: N-terminal GST; dsDNA, one strand shown
# T7 sequence: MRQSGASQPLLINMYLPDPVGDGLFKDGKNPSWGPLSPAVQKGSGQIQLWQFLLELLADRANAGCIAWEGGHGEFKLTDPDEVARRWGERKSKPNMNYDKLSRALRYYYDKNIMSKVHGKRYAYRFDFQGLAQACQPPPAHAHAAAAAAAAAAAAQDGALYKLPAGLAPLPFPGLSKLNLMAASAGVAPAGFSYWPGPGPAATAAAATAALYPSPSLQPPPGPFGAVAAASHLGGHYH
# How it was run: as §1
# [11] = molecular target: ETV5 (Homo sapiens, UniProt P41161 1-510); settings: protein: recombinant; tags: N-terminal GST; dsDNA, one strand shown
# How it was run: as §1
# [12] = molecular target: HSF1 (Homo sapiens, UniProt Q00613 1-529); settings: protein: recombinant; tags: N-terminal GST; chain copies: 3; dsDNA, one strand shown
# How it was run: as §1
# [13] = molecular target: T8, SPIC (Homo sapiens, UniProt Q8N5J4 1-248); settings: protein: recombinant; tags: N-terminal GST; dsDNA, one strand shown
# T8 sequence: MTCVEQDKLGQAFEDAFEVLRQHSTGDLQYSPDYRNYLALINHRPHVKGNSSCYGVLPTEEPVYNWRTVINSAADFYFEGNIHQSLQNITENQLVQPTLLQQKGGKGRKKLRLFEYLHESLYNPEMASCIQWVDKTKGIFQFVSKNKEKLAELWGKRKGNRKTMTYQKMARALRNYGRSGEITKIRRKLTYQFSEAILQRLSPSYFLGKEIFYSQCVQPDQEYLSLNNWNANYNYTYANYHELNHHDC
# How it was run: as §1
# [14] = molecular target: ELF4 (Homo sapiens, UniProt Q99607 1-663); settings: protein: recombinant; tags: N-terminal GST; dsDNA, one strand shown
# How it was run: as §1
# [15] = molecular target: T9, ELK4 (Homo sapiens, UniProt P28324-2 1-405); settings: protein: recombinant; tags: N-terminal GST; dsDNA, one strand shown
# T9 sequence: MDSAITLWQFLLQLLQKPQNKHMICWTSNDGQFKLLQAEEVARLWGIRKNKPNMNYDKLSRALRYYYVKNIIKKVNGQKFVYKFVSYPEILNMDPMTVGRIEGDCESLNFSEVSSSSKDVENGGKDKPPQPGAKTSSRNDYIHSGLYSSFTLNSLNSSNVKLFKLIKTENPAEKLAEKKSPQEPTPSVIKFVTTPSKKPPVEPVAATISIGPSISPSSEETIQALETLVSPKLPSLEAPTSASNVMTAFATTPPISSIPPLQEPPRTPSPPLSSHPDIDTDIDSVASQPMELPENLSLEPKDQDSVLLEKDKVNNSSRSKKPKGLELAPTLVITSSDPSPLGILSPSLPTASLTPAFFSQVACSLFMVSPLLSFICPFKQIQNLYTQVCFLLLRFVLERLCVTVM
# How it was run: as §1
# [16] = molecular target: T10, ETV2 (Homo sapiens, UniProt O00321 1-342); settings: protein: recombinant; tags: N-terminal GST; dsDNA, one strand shown
# T10 sequence: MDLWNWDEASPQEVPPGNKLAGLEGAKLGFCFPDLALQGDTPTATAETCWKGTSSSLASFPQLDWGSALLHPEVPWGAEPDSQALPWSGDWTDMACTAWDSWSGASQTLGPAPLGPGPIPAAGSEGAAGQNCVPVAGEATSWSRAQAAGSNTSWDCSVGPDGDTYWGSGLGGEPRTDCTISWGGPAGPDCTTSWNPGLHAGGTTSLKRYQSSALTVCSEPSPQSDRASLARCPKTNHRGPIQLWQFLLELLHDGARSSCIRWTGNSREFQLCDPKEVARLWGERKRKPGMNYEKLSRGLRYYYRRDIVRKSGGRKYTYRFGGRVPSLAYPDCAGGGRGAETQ
# How it was run: as §1
# [17] = molecular target: T11, ELF3 (Homo sapiens, UniProt P78545 1-371); settings: protein: recombinant; tags: N-terminal GST; dsDNA, one strand shown
# T11 sequence: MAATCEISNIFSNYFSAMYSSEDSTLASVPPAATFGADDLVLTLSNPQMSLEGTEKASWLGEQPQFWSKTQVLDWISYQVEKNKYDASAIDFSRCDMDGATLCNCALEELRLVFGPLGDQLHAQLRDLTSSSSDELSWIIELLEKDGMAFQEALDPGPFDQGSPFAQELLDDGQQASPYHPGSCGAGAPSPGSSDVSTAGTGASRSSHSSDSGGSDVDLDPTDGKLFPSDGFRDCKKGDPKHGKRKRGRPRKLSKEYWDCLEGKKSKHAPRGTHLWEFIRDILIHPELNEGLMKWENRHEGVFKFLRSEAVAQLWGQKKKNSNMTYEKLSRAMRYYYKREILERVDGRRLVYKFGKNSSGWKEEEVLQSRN
# How it was run: as §1
# [18] = molecular target: ETV1 (Homo sapiens, UniProt P50549 1-477); settings: protein: recombinant; tags: N-terminal GST; dsDNA, one strand shown
# How it was run: as §1
# Sequence of ELF4 (Q99607 whole entry): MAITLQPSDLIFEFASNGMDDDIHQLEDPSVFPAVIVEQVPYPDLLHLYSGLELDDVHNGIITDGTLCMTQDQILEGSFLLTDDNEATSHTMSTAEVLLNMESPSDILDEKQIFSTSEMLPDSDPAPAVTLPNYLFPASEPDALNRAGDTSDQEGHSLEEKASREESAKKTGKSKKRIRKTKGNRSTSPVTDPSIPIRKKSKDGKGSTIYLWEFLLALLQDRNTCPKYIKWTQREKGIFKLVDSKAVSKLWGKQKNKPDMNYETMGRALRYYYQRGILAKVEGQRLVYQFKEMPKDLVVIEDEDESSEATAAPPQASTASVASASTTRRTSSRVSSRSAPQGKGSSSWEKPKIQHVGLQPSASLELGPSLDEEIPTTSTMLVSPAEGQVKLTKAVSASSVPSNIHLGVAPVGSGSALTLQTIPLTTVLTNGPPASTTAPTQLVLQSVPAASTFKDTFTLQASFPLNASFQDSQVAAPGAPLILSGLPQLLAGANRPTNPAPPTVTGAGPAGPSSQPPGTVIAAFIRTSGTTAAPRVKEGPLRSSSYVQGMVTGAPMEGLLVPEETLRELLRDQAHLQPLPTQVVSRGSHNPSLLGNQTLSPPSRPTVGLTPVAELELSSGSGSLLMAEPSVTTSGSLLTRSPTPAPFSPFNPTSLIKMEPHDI
# Sequence of ETV1 (P50549 whole entry): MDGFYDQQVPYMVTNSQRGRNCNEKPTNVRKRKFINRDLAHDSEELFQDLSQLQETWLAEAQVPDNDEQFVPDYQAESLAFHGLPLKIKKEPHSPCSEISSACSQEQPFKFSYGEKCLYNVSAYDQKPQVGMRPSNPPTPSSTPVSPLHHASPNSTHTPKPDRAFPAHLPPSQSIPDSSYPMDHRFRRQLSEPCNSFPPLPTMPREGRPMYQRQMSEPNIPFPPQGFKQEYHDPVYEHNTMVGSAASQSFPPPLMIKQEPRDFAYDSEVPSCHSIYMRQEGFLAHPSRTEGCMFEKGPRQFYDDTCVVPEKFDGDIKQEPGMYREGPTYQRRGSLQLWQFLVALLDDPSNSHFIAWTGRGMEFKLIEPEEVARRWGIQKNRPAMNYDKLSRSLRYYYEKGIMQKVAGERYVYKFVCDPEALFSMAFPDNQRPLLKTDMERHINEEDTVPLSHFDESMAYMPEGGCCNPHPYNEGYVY
# Sequence of ETV5 (P41161 whole entry): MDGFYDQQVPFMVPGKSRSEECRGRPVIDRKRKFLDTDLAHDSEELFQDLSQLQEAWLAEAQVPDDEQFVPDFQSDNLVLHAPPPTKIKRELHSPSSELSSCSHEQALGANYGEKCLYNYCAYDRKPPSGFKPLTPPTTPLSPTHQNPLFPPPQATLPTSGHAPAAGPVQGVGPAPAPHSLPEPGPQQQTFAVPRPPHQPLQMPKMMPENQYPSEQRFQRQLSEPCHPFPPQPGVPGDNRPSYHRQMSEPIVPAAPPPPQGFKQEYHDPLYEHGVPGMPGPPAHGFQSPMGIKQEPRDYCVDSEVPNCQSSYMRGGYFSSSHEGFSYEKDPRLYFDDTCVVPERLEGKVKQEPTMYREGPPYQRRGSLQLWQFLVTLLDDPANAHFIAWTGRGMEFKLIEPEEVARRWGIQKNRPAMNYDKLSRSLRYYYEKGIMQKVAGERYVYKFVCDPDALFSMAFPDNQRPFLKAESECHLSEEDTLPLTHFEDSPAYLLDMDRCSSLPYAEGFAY
# Sequence of HSF1 (Q00613 whole entry): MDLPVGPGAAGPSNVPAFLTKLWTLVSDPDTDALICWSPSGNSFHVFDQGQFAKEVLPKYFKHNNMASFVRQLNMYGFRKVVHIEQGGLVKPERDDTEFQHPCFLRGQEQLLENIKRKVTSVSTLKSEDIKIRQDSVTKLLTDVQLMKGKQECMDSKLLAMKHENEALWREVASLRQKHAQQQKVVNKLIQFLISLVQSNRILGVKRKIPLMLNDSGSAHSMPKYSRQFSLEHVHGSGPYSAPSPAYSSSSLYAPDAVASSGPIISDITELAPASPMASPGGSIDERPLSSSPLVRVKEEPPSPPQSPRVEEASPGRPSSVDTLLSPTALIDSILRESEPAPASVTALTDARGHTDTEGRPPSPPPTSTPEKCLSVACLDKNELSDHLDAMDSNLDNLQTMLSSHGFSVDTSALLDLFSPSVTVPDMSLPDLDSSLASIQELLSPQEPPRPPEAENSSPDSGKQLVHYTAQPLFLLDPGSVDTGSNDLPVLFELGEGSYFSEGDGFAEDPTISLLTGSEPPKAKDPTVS
# Sequence of ELF1 (P32519 whole entry): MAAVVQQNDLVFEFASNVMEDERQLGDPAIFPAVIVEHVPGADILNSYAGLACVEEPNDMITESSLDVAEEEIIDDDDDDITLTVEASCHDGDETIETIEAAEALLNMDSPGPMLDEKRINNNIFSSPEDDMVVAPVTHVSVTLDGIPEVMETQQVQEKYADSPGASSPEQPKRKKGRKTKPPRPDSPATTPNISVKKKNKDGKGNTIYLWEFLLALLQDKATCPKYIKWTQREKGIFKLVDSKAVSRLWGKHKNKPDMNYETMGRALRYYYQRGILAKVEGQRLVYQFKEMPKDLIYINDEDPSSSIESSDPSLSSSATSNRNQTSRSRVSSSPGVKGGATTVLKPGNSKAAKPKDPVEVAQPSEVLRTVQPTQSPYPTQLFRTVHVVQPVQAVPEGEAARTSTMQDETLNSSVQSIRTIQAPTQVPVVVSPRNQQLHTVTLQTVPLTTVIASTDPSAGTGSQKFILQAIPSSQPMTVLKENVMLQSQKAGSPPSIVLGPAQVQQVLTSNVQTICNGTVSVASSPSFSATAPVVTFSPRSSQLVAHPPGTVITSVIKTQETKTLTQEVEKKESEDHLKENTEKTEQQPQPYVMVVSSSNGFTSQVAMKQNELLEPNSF
# Sequence of SPIB (Q01892 whole entry): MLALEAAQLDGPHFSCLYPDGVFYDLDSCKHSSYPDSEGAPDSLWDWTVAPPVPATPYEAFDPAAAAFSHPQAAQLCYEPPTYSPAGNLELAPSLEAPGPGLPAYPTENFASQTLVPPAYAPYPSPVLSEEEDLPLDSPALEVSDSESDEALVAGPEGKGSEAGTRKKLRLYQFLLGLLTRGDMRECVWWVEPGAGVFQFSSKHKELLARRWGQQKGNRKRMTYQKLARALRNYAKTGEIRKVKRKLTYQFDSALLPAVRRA
sequence,measurement,setting,value
ATGTAC,binding signal,[1],"1.31 fold enrichment (6-mer frequency, TF over GST control)"
same,binding signal,[2],"1.31 fold enrichment (6-mer frequency, TF over GST control)"
same,binding signal,[3],"1.19 fold enrichment (6-mer frequency, TF over GST control)"
same,binding signal,[4],"1.11 fold enrichment (6-mer frequency, TF over GST control)"
same,binding signal,[5],"1.27 fold enrichment (6-mer frequency, TF over GST control)"
same,binding signal,[6],"1.25 fold enrichment (6-mer frequency, TF over GST control)"
same,binding signal,[7],"1.23 fold enrichment (6-mer frequency, TF over GST control)"
same,binding signal,[8],"1.27 fold enrichment (6-mer frequency, TF over GST control)"
same,binding signal,[9],"1.26 fold enrichment (6-mer frequency, TF over GST control)"
same,binding signal,[10],"1.3 fold enrichment (6-mer frequency, TF over GST control)"
same,binding signal,[11],"1.23 fold enrichment (6-mer frequency, TF over GST control)"
same,binding signal,[12],"1.16 fold enrichment (6-mer frequency, TF over GST control)"
same,binding signal,[13],"1.31 fold enrichment (6-mer frequency, TF over GST control)"
same,binding signal,[14],"1.31 fold enrichment (6-mer frequency, TF over GST control)"
same,binding signal,[15],"1.37 fold enrichment (6-mer frequency, TF over GST control)"
same,binding signal,[16],"1.39 fold enrichment (6-mer frequency, TF over GST control)"
same,binding signal,[17],"1.3 fold enrichment (6-mer frequency, TF over GST control)"
same,binding signal,[18],"1.35 fold enrichment (6-mer frequency, TF over GST control)"
